Reference: PubChem BioAssay AID651599 (National Center for Advancing Translational Sciences (NCATS), 2012)
Inconclusive results are not listed. Activity calls are given as the source filed them. The call rests on the fitted dose curve; in most records, active means well fitted inhibition curve with a large enough effect; inconclusive means small, poorly fitted or top-dose-only effect; inactive means no such curve, though single readings can be large or run the other way.

molecular target: Tumor susceptibility gene 101 protein (Homo sapiens) (UniProt Q99816); experiment: qHTS Assay for Iinhibitors of HIV-1 Budding by Blocking the Interaction of PTAP/TSG101: Hit Validation in TR assay; details: Tsg101 binding domain + Texas Red-labeled PTAP peptide, fluorescence polarization, 20 min; series mostly up to 57.5 µM
Summary of the method: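 Fluorescence polarization: Tsg101 binding domain (10 uM final) with Texas Red-labelled PTAP peptide (50 nM final) in HEPES pH 7.5, 0.15 M NaCl, Tween 20, EDTA, TCEP; 20 min binding at room temperature after compound addition.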

Tumor susceptibility gene 101 protein (Homo sapiens), sequence (Q99816 whole entry, looked up, the tested form may be a part): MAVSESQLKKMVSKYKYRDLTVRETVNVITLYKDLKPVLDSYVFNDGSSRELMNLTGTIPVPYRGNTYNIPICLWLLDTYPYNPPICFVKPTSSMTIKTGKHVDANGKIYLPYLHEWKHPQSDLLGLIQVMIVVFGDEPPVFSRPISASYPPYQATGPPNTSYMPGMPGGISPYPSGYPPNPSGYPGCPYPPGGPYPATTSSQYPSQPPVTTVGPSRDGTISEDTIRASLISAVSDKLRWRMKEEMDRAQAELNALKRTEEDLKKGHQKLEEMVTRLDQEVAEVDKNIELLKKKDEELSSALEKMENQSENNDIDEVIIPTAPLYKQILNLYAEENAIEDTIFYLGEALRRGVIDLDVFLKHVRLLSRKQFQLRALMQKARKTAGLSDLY

Potency, inactive:
C=CCn1c(=N)c(S(=O)(=O)c2ccc(C)c(C)c2)cc2c(=O)n3ccccc3nc21
CCC1CCCCN1C(=O)c1cc2cc(Br)ccc2oc1=O (configuration not stated)
N#CC(C#N)=C1C=C2C=C(N3CCCCC3)CCC2CC1 (configuration not stated)
CCn1nc(-c2ccccc2)c2nc3ccccc3nc21
CCN(CC)c1ccc(/C=C(\C#N)C(=O)c2ccc(Br)cc2)cc1
Cn1c(O)c(N=Nc2ccc(F)cc2)c2ccccc21
O=C(OCCN1C(=O)c2cccc3c(N4CCOCC4)ccc(c23)C1=O)c1ccc(Cl)cc1
Oc1ccc2ccccc2c1-c1sc(Nc2ccccc2)n[n+]1-c1ccc(F)cc1
N#C/C(=C\C=C\c1ccccc1)c1nc(-c2ccc3c(c2)OCO3)cs1
Cc1cc(Br)ccc1NC(=O)c1sc2nc3n(c(=O)c2c1C)CCCC3
CC1C2C(c3ccccc3)N(C)C(=O)N(C)C2N(C)C(=O)N1C (configuration not stated)
CCCN1C(=O)/C(=C/C=C2\N(CC)c3ccccc3C2(C)C)SC1=S
CC(C)(C)N=Cc1c(O)ccc2oc3c(c12)CCCC3
COc1cccc2c1C(=O)c1c(O)c3c(c(O)c1C2=O)CC(O)(C(C)=O)CC3OC1CC(N(C)C)C(O)C(C)O1 (configuration not stated)
Nc1c(C(=O)Nc2ccccc2F)sc2nc(Cc3ccccc3)cc(C(F)(F)F)c12
O=C1c2ccccc2C(=O)c2c1ccc(O)c2O
Clc1ccc(-c2nnc3sc(-c4ccc(Br)o4)nn23)cc1
O=[N+]([O-])c1ccc(-c2cn3nc(-c4ccccc4)c(-c4ccccc4)nc3n2)cc1
O=C(NCC1CCCO1)c1cccc2c1C(=O)c1ccc(N3CCC(Cc4ccccc4)CC3)cc1S2(=O)=O (configuration not stated)
Cn1c(/C(C#N)=C/c2ccc(-c3ccc(S(N)(=O)=O)cc3)o2)nc2ccccc21
COc1ccc(Nc2nc(-c3cccnc3)nc3ccccc23)cn1
CC(=O)c1ccc2c(c1)c(C#N)c1ccccc1[n+]2[O-]
